SRC2 TRFRET art = counter-screen for PPARgamma SRC-2 recruitment agonists: TR-FRET artefact | hits give high values | TR-FRET ratio at 8 µM | 200,000 tested, 0.4% active | AID 1049; in the data active = TR-FRET ratio above about 2000
SRC1 TRFRET art = counter-screen for PPARgamma SRC-1 recruitment agonists: TR-FRET artefact. TR-FRET detection artefact counter-screen, emission ratio; hits give high values. TR-FRET ratio at 8 µM. 99,000 tested, 0.34% active. AID 1051; in the data active = TR-FRET ratio above about 2300
PPARg SRC-3 ag = promotes SRC-3 coactivator recruitment by human PPARgamma | biochemical PPARgamma/SRC-3 coactivator recruitment assay | activation, % at 8 µM | 200,000 tested, 0.26% active; in the data active = activation above about 23%;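 also: 0% = DMSO and 100% = reference agonist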
PPARg SRC-1 ag = agonists of human PPARgamma SRC-1 coactivator recruitment; P37231; PPARgamma-SRC-1 coactivator recruitment biochemical assay; activation, % at 8 µM; 200,000 tested, 0.41% active; in the data active = activation above about 19%;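 also: 0% = DMSO and 100% = reference agonist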
SRC3 TRFRET art = flags TR-FRET format artefacts in PPARgamma SRC-3 recruitment agonist screen; 99,000 tested, 0.39% active; TR-FRET artefact counter-screen, PPARgamma/SRC-3 format; hits give high values; TR-FRET ratio at 8 µM; in the data active = TR-FRET ratio above about 2000
PPARg SRC-2 ag = promotes SRC-2 coactivator recruitment by human PPARgamma; activation, % at 8 µM; 200,000 tested, 0.34% active; PPARgamma LBD-SRC-2 recruitment, biochemical; P37231;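 also: 0% = vehicle and 100% = reference agonist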
PPARg SRC2 ag = confirmation of agonists of SRC-2 recruitment by human PPARgamma. AID 1297. 790 tested, 52% active. activation, % at 8 µM. biochemical SRC-2 recruitment by PPARgamma. shares compounds with PPARg SRC-3 ag;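 also: 0% = vehicle alone and 100% = reference agonist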
PPARg SRC1 ag = human PPARgamma SRC-1 recruitment agonism, confirmation | shares compounds with PPARg SRC-3 ag | PPARgamma–SRC-1 coactivator recruitment biochemical assay | 790 tested, 43% active | activation, % at 8 µM; in the data active = activation above about 20%;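 also: 0% = vehicle wells and 100% = reference agonist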
PPARg SRC3 ag = confirmation of agonists of SRC-3 recruitment by human PPARgamma. 790 tested, 29% active. activation, % at 8 µM. shares compounds with PPARg SRC-3 ag. biochemical PPARgamma-SRC-3 coactivator recruitment, agonist mode; in the data active = activation above about 24%;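 also: 0% = vehicle wells and 100% = reference agonist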
Active calls of the source: *; . = not tested or not shown. Sampled rows, rich in hits. Any-hit rate of the full collection: about 0.84%. Rule as the data show it, unless noted: active = activation above about 22%; inactive = the rest.

SMILES	SRC2 TRFRET art	SRC1 TRFRET art	PPARg SRC-3 ag	PPARg SRC-1 ag	SRC3 TRFRET art	PPARg SRC-2 ag	others
CC(C)CN(CCCNC(=O)CN1C(=O)COc2ccc(S(=O)(=O)N3CCCC3)cc21)CC(C)C	1585	1621	3	-3	1581	3
O=C(C1CCCN(S(=O)(=O)c2ccc(F)cc2)C1)N(Cc1cccs1)C1CC1 (centres undefined)	1524	2408*	2	7	1816	12
CCn1c(=O)cc(SCC(=O)NCc2ccc(C)cc2)c2ccccc21	3248*	.	76*	50*	.	70*	PPARg SRC2 ag=51*;PPARg SRC1 ag=34*;PPARg SRC3 ag=32*
Cc1nc(NC(N)=S)sc1C(=O)Nc1ccccc1	1621	.	27*	14	.	18	PPARg SRC2 ag=5;PPARg SRC1 ag=5;PPARg SRC3 ag=5
CN1/C(=C\C=N\O)C(C)(C)c2ccccc21	1498	1991	-1	-3	1499	1
CC(C)OC(=O)CNc1n[nH]c(=S)[nH]c1=O	4518*	5153*	74*	113*	4653*	129*	PPARg SRC2 ag=106*;PPARg SRC1 ag=78*;PPARg SRC3 ag=71*
COc1cc(OC)cc(C2=NCCN2)c1	1550	1918	0	4	1512	10
O=C1c2ccccc2C(=O)c2c1ccc(C(=O)N1CCCCC1)c2NCCO	1568	.	21	21*	.	5	PPARg SRC2 ag=13;PPARg SRC1 ag=8;PPARg SRC3 ag=5
CSc1oc(-c2ccccc2)nc1S(=O)(=O)c1ccc(C)cc1	1843	2106	16	16	2062*	26*	PPARg SRC2 ag=25*;PPARg SRC1 ag=20*;PPARg SRC3 ag=18
O=C(Nc1ccccc1)C1=C[C@@H](c2coc3ccccc3c2=O)C[C@@H](OCCCCO)O1	1557	1559	3	2	1655	2
Cc1nc2ncccn2c1-c1csc(Nc2ccc(N(C)C)cc2)n1	1937	2311	11	16	1862	24*	PPARg SRC2 ag=15;PPARg SRC1 ag=9;PPARg SRC3 ag=7
Cn1c(=O)cc(SCC(=O)N2CCN(c3ccccn3)CC2)c2ccccc21	2556*	.	53*	38*	.	55*	PPARg SRC2 ag=40*;PPARg SRC1 ag=29*;PPARg SRC3 ag=27*
CC(C)Cn1c(=O)c2ccccc2n2c(SCC(=O)N3c4ccccc4CC3C)nnc12 (centres undefined)	1538	1626	-1	-5	1436	-4
COC(=O)Nc1ccc(S(=O)(=O)N2CCCC(C(=O)O)C2)cc1 (centres undefined)	1520	1756	1	-8	1446	-8
Cc1onc(-c2ccccc2Cl)c1C(=O)Nc1nnc(-c2ccc(Cl)cc2Cl)s1	1847	.	15	23*	.	18	PPARg SRC2 ag=31*;PPARg SRC1 ag=23*;PPARg SRC3 ag=20
CNC(=S)N1N=C(c2ccc(C)cc2)CC1c1ccc(N(C)C)cc1 (centres undefined)	1857	2359*	4	5	2431*	5
CSc1nc2sc3c(c2c(=O)[nH]1)CCCC3	1485	.	3	0	.	3
Cc1occc1C(=O)N/N=C/C=C\c1ccccc1[N+](=O)[O-]	1654	1846	6	10	1550	5
COc1ccc(C2=NN(C(=O)CSc3cn(C)c4ccccc34)C(c3ccc(OC)cc3)C2)cc1 (centres undefined)	9469*	.	9	0	.	5
Cc1ccc(-c2ccc(C3C(C#N)=C(N)Oc4n[nH]c(C)c43)o2)cc1 (centres undefined)	1479	.	14	-1	.	-8
O=C(CSc1nc2[nH]ncc2c(=O)n1-c1ccc(Cl)c(Cl)c1)NCc1ccccc1Cl	1410	1799	-7	11	1505	-4
CC(Sc1nnc(-c2ccccc2Br)n1-c1cccc(C(F)(F)F)c1)C(N)=O (centres undefined)	1314	1717	1	-5	1402	-2
COc1ccc(C(=O)N/N=C/C2CC=CCC2)cc1OC (centres undefined)	1601	1776	-2	0	1561	3
CCn1c(=O)cc(SCC(=O)Nc2ccc(C)cn2)c2ccccc21	2341*	2927*	25*	38*	3211*	32*	PPARg SRC2 ag=28*;PPARg SRC1 ag=17;PPARg SRC3 ag=19
C=CCNC(=S)NNC(=O)c1ccc(=O)n(Cc2ccc(Cl)cc2Cl)c1	1605	1846	31*	14	1621	1	PPARg SRC2 ag=8;PPARg SRC1 ag=10;PPARg SRC3 ag=19
SMILES	SRC2 TRFRET art	SRC1 TRFRET art	PPARg SRC-3 ag	PPARg SRC-1 ag	SRC3 TRFRET art	PPARg SRC-2 ag	others
O=C(Nn1c(O)c(C=C2N=c3ccccc3=N2)sc1=S)c1cccc(Cl)c1	1764	.	27*	15	.	15	PPARg SRC2 ag=23*;PPARg SRC1 ag=15;PPARg SRC3 ag=10
O=C(Nn1c(O)c(C=C2N=c3ccccc3=N2)sc1=S)c1ccccc1Cl	1641	.	30*	12	.	19	PPARg SRC2 ag=26*;PPARg SRC1 ag=21*;PPARg SRC3 ag=16
O=C(Nc1ccc(S(=O)(=O)Nc2ncccn2)cc1)c1ccc(Br)s1	2098*	.	37*	13	.	22*	PPARg SRC2 ag=23*;PPARg SRC1 ag=12;PPARg SRC3 ag=15
O=C1c2ccccc2C(=O)N1Cc1ccc2c(c1)OCO2	1414	.	-7	-6	.	-6
N#CC(=C=[N-])C1=C(C#N)C(c2ccccc2F)C([n+]2ccccc2)C(O)(C2CC2)N1 (centres undefined)	3792*	.	71*	32*	.	75*	PPARg SRC2 ag=12;PPARg SRC1 ag=9;PPARg SRC3 ag=10
CCOC(=O)c1c(NC(=O)CSc2nc3cc(Cl)ccc3s2)sc(C(C)=O)c1C	1636	1894	5	2	1545	8
N#Cc1cc2c(nc1SCC(=O)Nc1sc3c(c1C#N)CCC3)CCCC2	1572	.	2	14	.	10
CN1C(=O)/C(=C/C=C2\SCCN2C)N(C)C1=S	1893	1709	20	23*	1670	5	PPARg SRC2 ag=13;PPARg SRC1 ag=12;PPARg SRC3 ag=12
Cc1cc2cc(CNC(=O)c3ccc(S(=O)(=O)N4CCOCC4)cc3)ccc2n1C	2210*	.	45*	31*	.	8	PPARg SRC2 ag=35*;PPARg SRC1 ag=29*;PPARg SRC3 ag=19
Cc1nc(SCC(=O)Nc2ccccc2)c2oc3ccccc3c2n1	1248	.	-3	-1	.	-2
Fc1ccc(NC(=S)Nc2ccccc2N2CCOCC2)cc1Cl	1498	1541	-5	-1	1563	-5
Cc1onc(-c2ccccc2Cl)c1C(=O)Nc1nnc(-c2ccc(Br)cc2)s1	2175*	.	25	29*	.	28*	PPARg SRC2 ag=32*;PPARg SRC1 ag=18;PPARg SRC3 ag=20
Cc1ccc(NC(=O)CSc2nc3ccccc3c3nc(CCc4c(C)n[nH]c4C)nn23)cc1F	1631	.	22	25*	.	6	PPARg SRC2 ag=2;PPARg SRC1 ag=-1;PPARg SRC3 ag=2
Cc1cc(C)c2sc(N)nc2c1	1590	1668	5	-1	1568	0
CCOC(=O)C1CCCN(C(=O)c2ccc(Cl)c(S(=O)(=O)N3CCCCCC3)c2)C1 (centres undefined)	1527	1768	1	14	1707	-4
Cc1cc(N2C(=O)C(O)=C(C(=O)c3ccco3)C2c2ccc(O)cc2)no1 (centres undefined)	1340	.	-11	0	.	8
CC(C)CN(CC(C)C)S(=O)(=O)N1CCC(C(=O)NCc2ccc3c(c2)OCO3)CC1	1548	1611	4	4	1434	2
CC(C)C1Cc2c(C#N)c(N)sc(=S)c2CO1 (centres undefined)	2315*	.	47*	33*	.	39*	PPARg SRC2 ag=12;PPARg SRC1 ag=8;PPARg SRC3 ag=5
NNC(=O)c1cnn(-c2ccccc2)c1-n1cccc1	2005*	1758	3	-8	1641	30*

Bioassay records: PubChem BioAssay, The Scripps Research Institute Molecular Screening Center
